# Measured values from PubChem BioAssay (NCI).
# The panel holds about 83,000 compounds, 20% with a hit somewhere; the sample as a whole holds those more often.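 48-hour exposure, single concentration, 96-well plates; percent growth endpoint where 0 means no net growth. Active: below 10.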 Unmarked numbers belong to inactive results. Active and inactive are the calls of the source.
# How the values were obtained:
# Assay in all cases: NCI-60 one-dose screen, 48 h (100 = growth as untreated, 0 = no growth, -100 = all killed)
# Settings in all cases: 10 µM unless noted
# OVCAR-8 ovarian = tested on: OVCAR-8 ovarian
# OVCAR-5 ovarian = tested on: OVCAR-5 ovarian
# OVCAR-4 ovarian = tested on: OVCAR-4 ovarian
# SK-OV-3 ovarian = tested on: SK-OV-3 ovarian
# IGROV1 ovarian = tested on: IGROV1 ovarian
# OVCAR-3 ovarian = tested on: OVCAR-3 ovarian
# HS 578T breast = tested on: HS 578T breast
# NCI/ADR-RES ovarian = tested on: NCI/ADR-RES ovarian
# T-47D breast = tested on: T-47D breast
SMILES,growth (OVCAR-8 ovarian),growth (OVCAR-5 ovarian),growth (OVCAR-4 ovarian),growth (SK-OV-3 ovarian),growth (IGROV1 ovarian),growth (OVCAR-3 ovarian),growth (HS 578T breast),growth (NCI/ADR-RES ovarian),growth (T-47D breast)
COc1ccc(-c2nc3sccn3c2-c2ccnc(S(C)(=O)=O)n2)cc1,111%,96.7%,80.4%,105%,37.9%,84.3%,94.3%,104%,36.4%
CCCCCCCCCCCCNc1ncnc2[nH]ncc12,77.3%,90.6%,77.8%,105%,92.8%,79.5%,92.4%,83.8%,62.8%
O=C(/C=C/c1cc2ccccc2[nH]c1=O)c1ccc(Cl)cc1,23.1%,55.9%,43.8%,58%,26.4%,-10.1% (active),54%,-6.67% (active),34%
CN(CC(=O)Nc1nc2ccccc2[nH]1)S(=O)(=O)c1ccc(Cl)cc1,95.2%,96.4%,93.6%,96.5%,-28.9% (active),91%,87.2%,88.3%,77%
COc1cccc(CCC2C(=O)CCCC2=O)c1,116%,103%,124%,102%,111%,99.9%,,110%,
COc1cccc(/C=C2\COc3ccc(O)c(O)c3C2=O)c1OC,18.3%,2.35% (active),35.3%,54.8%,-39.9% (active),-18.1% (active),17.3%,16.9%,4.89% (active)
Cn1cnc([N+](=O)[O-])c1S(=O)(=O)Oc1ccc(Cl)cc1,76.6%,102%,102%,104%,69.8%,-60.3% (active),,95.8%,-31.1% (active)
Cn1cc(-c2nc(-c3c[nH]c4ncc(F)cc34)cs2)c2cccnc21,105%,93.4%,82.2%,109%,108%,117%,,100%,59.9%
O=[N+]([O-])c1cnc(Sc2ccncn2)c([N+](=O)[O-])c1,97.3%,102%,97.8%,97.2%,117%,55.1%,97.8%,107%,-31.7% (active)
Cc1ccccc1NC(=O)c1cc2ccccc2cc1O,60%,77.9%,56.1%,61.1%,30.2%,-10.2% (active),,27.8%,49.9%
O=C(/C=C/c1ccccc1)CC(c1ccccc1)N1CCOCC1 (stereo not drawn),85.1%,98.7%,105%,98.4%,91.8%,78.9%,,104%,81.3%
CC1=C(C(=O)Nc2ccccc2)C(c2ccc3c(c2)OCCO3)NC(=O)N1 (stereo not drawn),102%,102%,106%,101%,104%,106%,101%,101%,101%
CCOC(=O)c1ccccc1OC(=O)NNc1ccccc1,71.3%,83.7%,63.6%,93.7%,60.4%,77.7%,,58.1%,57.3%
CCCCCCCCCCCCCCCCCC1=NC(C)(C)CN1CCO,1.75% (active),82.4%,33.5%,-36.2% (active),-26.4% (active),-9.27% (active),-38.4% (active),55.5%,-23.9% (active)
O=C1C(=O)c2ccc(Br)cc2-c2cc(Br)ccc21,-1.14% (active),113%,-99% (active),81%,68.7%,-48.6% (active),86.4%,-29.2% (active),20%
Nc1ccccc1-c1ccc([N+](=O)[O-])cc1,75.3%,75%,63.2%,90.6%,56.2%,71.7%,,52.2%,38.6%
CCC(C)CC(CC)NCCN1CCN(C(CC)CC(C)CC)C1=S (stereo not drawn),62.7%,37.2%,37.8%,56.2%,52.7%,39.5%,67.2%,56.4%,-9.85% (active)
O=C1OCCCCCCCCCC#Cc2ccccc21,105%,99%,91.3%,97.3%,72.1%,122%,108%,99.7%,80.1%
CC1SC(c2c(Cl)cccc2Cl)N(NC(=O)c2[nH]c3ccc(F)cc3c2-c2ccccc2)C1=O (stereo not drawn),33.1%,78.3%,-54.7% (active),19.1%,-6.28% (active),-62.2% (active),-8.04% (active),,2.88% (active)
c1ccc(-n2nnnc2-c2cccc3ccccc23)cc1,30.5%,35.5%,59.6%,5.6% (active),31.4%,-26.8% (active),,-12.6% (active),
Clc1ccc(-n2cnc3c(Cl)ncnc32)cc1Cl,88%,82.5%,103%,99.8%,54.6%,98.9%,,107%,82.2%
CCCCCCCC/C=C/CCCCCCCC1=NC(C)(C)CN1CCO,45%,87.3%,52.3%,78.6%,-40.5% (active),32.8%,35.1%,77.3%,0.508% (active)
COc1c(O)cc2oc3cc(O)c(CC=C(C)C)c(O)c3c(=O)c2c1C/C=C(\C)CCC=C(C)C,24.4%,84.7%,72.6%,100%,81.4%,62%,,-39% (active),77.1%
CC12CCC3C(CCC4CC(=O)/C(=C\O)CC43C)C1CCC(=O)O2 (stereo not drawn),101%,95.7%,112%,128%,95.1%,114%,,96.1%,117%
CC(c1ccccn1)C(C)(O)C(C)c1ccccn1 (stereo not drawn),101%,98%,112%,114%,112%,106%,104%,107%,118%
CC/C=C\C=C/C(=O)N/C=C/CC1Cc2cccc(O)c2C(=O)O1 (stereo not drawn),90.5%,91%,80.2%,63.9%,79.1%,86%,50.7%,57.2%,67.2%
Cc1c(C)c(N2C(=O)C=CC2=O)c(C)c(C)c1N1C(=O)C=CC1=O,96.1%,91%,104%,114%,83.6%,45.1%,,96.4%,
CN1COc2ccc3ccccc3c2C1,93%,77%,91.7%,103%,86.3%,98.9%,,89.8%,88.2%
O=C(CSCC(=O)N/N=C/c1ccccc1O)N/N=C\c1ccccc1O,28.3%,56.2%,27.5%,27.8%,18.9%,34.5%,,26.1%,35.5%
